Inconclusive results are not listed. Calls of active or inactive are those of the source. Rule for the calls: active = hit-call score of the fitted dose curve at least 0.9, where 1 is the maximum; inconclusive = response in the unintended direction; inactive = score below 0.9.

Chain of PGR (gene 5241) (P06401 whole entry, looked up): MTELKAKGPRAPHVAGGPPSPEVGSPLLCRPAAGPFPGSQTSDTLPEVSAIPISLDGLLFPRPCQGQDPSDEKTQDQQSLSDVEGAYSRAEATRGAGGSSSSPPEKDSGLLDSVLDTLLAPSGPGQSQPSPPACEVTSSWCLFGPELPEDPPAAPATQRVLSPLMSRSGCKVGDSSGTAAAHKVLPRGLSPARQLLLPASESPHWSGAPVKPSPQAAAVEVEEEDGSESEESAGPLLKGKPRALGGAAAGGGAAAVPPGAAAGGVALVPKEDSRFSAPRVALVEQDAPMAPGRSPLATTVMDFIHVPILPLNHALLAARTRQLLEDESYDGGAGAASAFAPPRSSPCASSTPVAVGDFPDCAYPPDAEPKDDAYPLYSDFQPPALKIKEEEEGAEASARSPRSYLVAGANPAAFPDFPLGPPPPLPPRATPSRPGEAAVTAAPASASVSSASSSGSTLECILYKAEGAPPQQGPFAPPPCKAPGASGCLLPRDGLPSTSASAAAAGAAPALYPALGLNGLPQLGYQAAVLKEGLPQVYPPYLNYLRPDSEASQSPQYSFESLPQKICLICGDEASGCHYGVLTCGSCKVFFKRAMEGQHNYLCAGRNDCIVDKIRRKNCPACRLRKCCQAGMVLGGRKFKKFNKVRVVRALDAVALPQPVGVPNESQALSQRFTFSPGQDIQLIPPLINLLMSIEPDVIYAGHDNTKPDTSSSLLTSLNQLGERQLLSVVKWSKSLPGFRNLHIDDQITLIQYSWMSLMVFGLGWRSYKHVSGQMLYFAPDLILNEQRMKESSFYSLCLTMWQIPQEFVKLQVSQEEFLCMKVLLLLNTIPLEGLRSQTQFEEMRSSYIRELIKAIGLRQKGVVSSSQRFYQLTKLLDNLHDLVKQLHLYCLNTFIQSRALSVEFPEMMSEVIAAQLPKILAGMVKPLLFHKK

The experiment has as its target PGR (gene 5241) (UniProt P06401). Kind of experiment: TOX21_PR_BLA_Followup_Agonist_ratio: Tox21 HEK293 Progesterone Receptor (PR) Agonism Beta-lactamase Follow-Up Assay, Ratio (AID 2283933). On the procedure: TOX21_PR_BLA_Followup is a secondary assay for specificity for the TOX21_PR_BLA_Agonist assay. To differentiate true PR agonists from cytotoxic substances, this follow up assay is multiplexed with a cell viability assay. The compounds were also tested for auto fluorescence that may interfere with the biological target readout resulting in potential false positives and/or negatives. To identify the compounds that stimulate PR signaling, a PR-UAS-bla GripTite cell line i.e. PR-UAS-bla HEK293T (Invitrogen, Carlsbad, CA, USA) containing a beta-lactamase reporter gene under the control of an UAS response element was used to screen Tox21 10K compound library. The cytotoxicity of the Tox21 compound library against the PR-bla cell line was tested in parallel by measuring the cell viability using CellTiter-Glo assay in the same wells. TOX21_PR_BLA_Followup_Agonist_ratio is an assay readout measuring reporter gene via receptor activity and designed using inducible reporter (beta lactamase induction) detected with GAL4 b-lactamase reporter gene. The signal is derived from the ratio of cleaved (ch2) to uncleaved (ch1) reporter gene substrate used as the measure of target activity.Data from the assay component TOX21_PR_BLA_Followup_Agonist_ratio was analyzed into 1 assay endpoint. This assay endpoint, TOX21_PR_BLA_Followup_Agonist_ratio, was analyzed in the positive analysis fitting direction relative to DMSO as the negative control and baseline of activity. Using a type of inducible reporter, measures of receptor for gain-of-signal activity can be used to understand the reporter gene at the pathway-level as they relate to the gene NR3C3. Furthermore, this assay endpoint can be referred to as a primary readout, because this assay has produced multiple assay endpoints where this one serves a reporter gene function. To generalize the intended target to other relatable targets, this assay endpoint is annotated to the nuclear receptor intended target family, where the subfamily is steroidal.
Assay Protocol: PR-UAS-bla HEK 293T cells were dispensed at 3,000 cells/5 uL of assay medium containing 2% charcoal stripped FBS per well into black wall/clear-bottom 1536-well plates using a Multidrop Combi (ThermoFisher Scientific, Waltham, MA) dispenser. After the assay plates were incubated at a 37C and 5% CO2 for 6hr, 23 nL of compounds dissolved in DMSO, positive controls or DMSO only was transferred to the assay plate by a Pintool station (Kalypsys, San Diego, CA). The plates were incubated at 37C and 5% CO2 for 16hr. Then 1 uL of LiveBLAzer B/G FRET substrate was added using a BioRAPTR FRD (Flying Reagent Dispenser, Aurora Discovery, San Diego, CA). After the plates were incubated at room temperature for 2 hours, fluorescence intensity was measured by an Envision plate reader (PerkinElmer, Shelton, CT).
`CC1(C)OC(=O)Nc2ccc(Br)cc21`: the result was inactive.
For orientation: AC50 means the concentration giving half of the maximal activity seen. In the case of `C[C@@H]1C[C@H]2[C@@H]3CCC4=CC(=O)C=C[C@]4(C)[C@@]3(F)[C@@H](O)C[C@]2(C)[C@@]1(O)C(=O)COC(=O)c1ccncc1`, the AC50 is 26100 nM (active).
As to `CC(=O)O[C@H]1CC[C@@]2(C)C(=CC[C@@H]3[C@@H]2CC[C@]2(C)C(C(C)=O)=CC[C@@H]32)C1`, the result was inactive.
On the same count and under the same terms, under `CN1CC[C@H](c2c(O)cc(O)c3c(=O)cc(-c4ccccc4Cl)oc23)[C@H](O)C1` stands “inactive”; under `CCC(=O)Oc1ccc2c(c1)CC[C@@H]1[C@@H]2CC[C@@]2(C)[C@H]1C[C@@H](OC(=O)CC)[C@@H]2OC(=O)CC`, “inactive”.
With `CC(C)(C)C(O)/C=C/c1ccc2c(c1)OCO2` (stereo unspecified), the result was inactive.
Same read-out and setting: under `CCOC(=O)C1=C(C)NC(C)=C(C(=O)OC)C1c1cccc(Cl)c1Cl` (stereo unspecified) stands “inactive”; under `CN1CCN(C2=Nc3cc(F)ccc3Cc3ccccc32)CC1`, “inactive”.
Still for that read-out and setting: the result for `Clc1ccc2c(c1)Nc1ccccc1S2` reads “inactive”; that for `C/C=C(/C(=C/C)c1ccc(OC(C)=O)cc1)c1ccc(OC(C)=O)cc1`, “inactive”.
`CC(=O)OCC(=O)[C@H]1CC[C@H]2[C@@H]3CCC4=CC(=O)CC[C@]4(C)[C@H]3CC[C@]12C`: the AC50 was 844 nM (active).
Turning to `COC(=O)[C@@H]1CC2=CC(=O)CC[C@]2(C)[C@@]23O[C@@H]2C[C@@]2(C)[C@@H](CC[C@@]24CCC(=O)O4)[C@H]13`, the result was inactive.
The same measure, in the same setting: under `CC(=O)O[C@@H]1CC2C3CCc4cc(OC(=O)c5ccccc5)ccc4C3CCC2(C)[C@H]1OC(C)=O` (stereo partly specified) stands “inactive”.
On to `COC(=O)C1=C(C)NC(C)=C(C(=O)OC(C)C)C1c1cccc2nonc12` (stereo unspecified), for which the outcome was inactive.
Turning to `CCCC(=O)OCOC(=O)C1=C(C)NC(C)=C(C(=O)OC)C1c1cccc(Cl)c1Cl` (stereo unspecified), the outcome was inactive.
As for `CCC(=O)O[C@]1(C(=O)COC)[C@@H](C)C[C@H]2[C@@H]3CCC4=CC(=O)C=C[C@]4(C)C3(F)[C@@H](O)C[C@@]21C` (stereo partly specified), the AC50 was 468 nM (active).
Consider `CCCOc1ccc2c(c1)CC[C@@H]1[C@@H]2CC[C@]2(C)C(OC)CC[C@@H]12` (stereo partly specified), for which the outcome was inactive.
Still for that read-out and setting: the result for `CC(=O)OCC(=O)[C@@]1(O)CC[C@H]2[C@@H]3CCC4=CC(=O)CC[C@]4(C)[C@H]3C(=O)C[C@@]21C` reads “inactive”.
On the same count and under the same terms, under `CCN(CC)CC(=O)OCC(=O)[C@@]1(O)CC[C@H]2[C@@H]3CCC4=CC(=O)CC[C@]4(C)[C@H]3[C@@H](O)C[C@@]21C` stands “inactive”.
Still for that read-out and setting: under `C[C@]12CCC(=O)C=C1CC[C@@H]1[C@@H]2[C@@H](O)C[C@@]2(C)[C@H]1CC[C@]2(O)C(=O)CO` stands “inactive”; under `C[C@@H]1CC(=O)NN=C1c1ccc(NN=C(C#N)C#N)cc1`, “inactive”.

The record behind these values is PubChem BioAssay (EPA / NIEHS).
